Most compounds without a hit are left out; they make up all but 2.6% or so of the library.
TROY signal inh – inhibitors of TROY-driven NF-kB signaling, primary screen, Q293 LMP1-TROYcd cells, NF-kB luciferase, uHTS; 0.98% of 360,000 active; Q293 LMP1-TROYcd NF-kB luciferase reporter, 4 h; inhibition, % at 10 µM;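 active = compounds whose plate-normalised and pattern-corrected inhibition of the luciferase reporter signal at the single screening dose is 50% or more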
HSP90 inh – HSP90 inhibitors, primary screen, cell lysate, luminescence | Heat shock protein HSP 90 (rabbit reticulocyte lysate; luciferase refolding) | Rabbit reticulocyte lysate, luciferase refolding luminescence, 3 h | inhibition, % at 5.6 µM | 0.91% of 290,000 active;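 active = inhibition above the screen-wide mean plus 3 SD, computed separately per campaign, cut at about 16% in these data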;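 also: 0% = DMSO wells and 100% = 60 µM geldanamycin wells; inhibitors lower the luminescence because luciferase stays unfolded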
LGR2 antag – inhibitors of bursicon-induced LGR2 CRE-luciferase signal, primary screen, cell-based, HEK293, CRE-luciferase reporter, bursicon stimulation. 0.35% of 380,000 active. bursicon-stimulated, 4 h. inhibition, % at 9.99 µM. Drosophila bursicon receptor LGR2 (rickets);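 active = drop in luminescence signal, shown as inhibition above about 50% in the replicate tests, limit read from the data, passing the limit was not always enough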;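 also: agonist challenge used bursicon conditioned medium at about half maximal strength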
aDG glyco up – activators of alpha-DG glycosylation, primary screen, uHTS, Pro5-aDG cells, AlphaScreen; activation, % at 10 µM; alpha-DG glycosylation AlphaScreen (IIH6); 0% Pro5, 100% B10-LARGE cell signal; 0.22% of 360,000 active;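 active = activation of at least 8% versus controls, or a plate z-score of at least 8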;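 also: Pro5 are CHO cells carrying HIG-tagged alpha-DG that lacks glycosylation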
LMP1 NFkB inh – EBV LMP1-driven NF-kappaB luciferase reporter inhibitors, primary screen, cell-based, luminescence, single point; LMP1-induced NF-kappaB luciferase reporter cells; AID 504558, 2011; 0.69% of 350,000 active; inhibition, % at 12.5 µM; in the data active = inhibition above about 41%;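 also: 0% = neutral control wells and 100% = reference inhibitor control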
TWEAK-Fn14 inh – inhibitors of TWEAK-Fn14 signaling, primary screen, luciferase reporter cells, uHTS; TWEAK-stimulated Fn14 reporter cells, luciferase luminescence, 8 h; inhibition, % at 10 µM; 2% of 360,000 active; AID 1159606, 2016; in the data active = inhibition above about 50%
An asterisk follows results filed as active; · = no result given.

SMILES | TROY signal inh | HSP90 inh | LGR2 antag | aDG glyco up | LMP1 NFkB inh | TWEAK-Fn14 inh
O=C(C[C@@H]1C=C[C@H](NS(=O)(=O)c2cccc(F)c2)[C@@H](CO)O1)N1CCCCC1 | · | · | 2 | · | · | ·
COc1ccc(/C=N/NC(=S)Nc2cccc(C(=O)O)c2)cc1 | -39 | 10 | 75* | 0 | 25 | 50*
Cc1n(CC(=O)c2ccc(F)cc2)c2ccccc2[n+]1C | 6 | -7 | -22 | 0 | 2 | -21
CC(Nc1ccc2c(c1)OCCO2)C(=O)Nc1ccc2c(c1)OCO2 (stereo not drawn) | 50* | -5 | 5 | 0 | 37 | 59*
Cc1cc(C(=O)COC(=O)Cc2n[nH]c(=O)c3ccccc23)c(C)n1-c1ccc2c(c1)OCCO2 | 39 | 1 | · | 0 | 14 | 68*
C[C@H](CO)N1C[C@H](C)[C@H](CN(C)S(C)(=O)=O)Oc2ccc(NC(=O)Nc3ccc(C(F)(F)F)cc3)cc2C1=O | · | · | -12 | · | · | ·
CCCC(Oc1ccc(Br)cc1)c1nc2c3cc(OC)c(OC)cc3nc(=S)n2[nH]1 (stereo not drawn) | 62* | 1 | 8 | 0 | 0 | 43
Cc1ccc(C)c(N2CCN(C(=O)Cn3cccc3)CC2)c1 | 12 | 1 | 9 | 0 | 8 | 5
CCC(=O)N1C[C@@H](C)[C@@H](OC)CN(C)C(=O)c2cc(NC(=O)CC(F)(F)F)ccc2OC[C@H]1C | · | · | -11 | · | · | ·
COc1ccc(NC(=O)N2CC(=O)N3[C@H](CO)[C@H](c4ccc(C#CCC5CCCC5)cc4)[C@H]3C2)cc1 | · | · | 25 | · | · | ·
O=C(CSc1nc2ccc([N+](=O)[O-])cc2[nH]1)NC1CCCCCC1 | 49 | -1 | -5 | 0 | -5 | 61*
O=C(O)c1ccc(N2C(=O)CSC2=S)cc1 | 37 | · | 26 | 0 | -10 | 68*
COc1ccc(N(C(=O)c2ccco2)S(=O)(=O)c2cc(Cl)c(Cl)cc2Cl)cc1 | 54* | 10 | · | 0 | 3 | 25
CCCC#Cc1ccc2c(c1)O[C@H](CN(C)C)[C@H](C)CN([C@H](C)CO)S2(=O)=O | · | · | -5 | · | · | ·
C[C@@H]1CN([C@@H](C)CO)C(=O)c2cc(NC(=O)Cc3cn(C)c4ccccc34)ccc2O[C@@H]1CN(C)C(=O)Nc1ccc(F)cc1 | · | · | 6 | · | · | ·
CC(=O)N(c1ccccc1Cl)S(=O)(=O)c1ccc(Cl)cc1 | 18 | 2 | -14 | 0 | 5 | 4
Cc1noc(C)c1NC(=O)N(C)C[C@H]1Oc2ccc(NS(=O)(=O)c3c(C)noc3C)cc2CC(=O)N([C@@H](C)CO)C[C@@H]1C | · | · | -8 | · | · | ·
CC=Cc1ccc2n(c1=O)C[C@@H]1[C@@H](CO)[C@H](C(=O)N(C)C)N(CC3CCCCC3)[C@H]21 (mixture of isomers) | · | · | 10 | · | · | ·
CN(C)C(=O)C[C@H]1CC[C@@H]2[C@H](COC[C@H](O)CN2S(=O)(=O)c2ccccc2)O1 | · | · | 5 | · | · | ·
CC(C)(C)c1ccc(C2CC2C(=O)N/N=C\c2ccc[nH]2)cc1 (stereo not drawn) | -6 | 0 | 4 | 9.1* | -64 | 33
COc1ccc(-c2noc(CCC(=O)NCCCN3CCC(Cc4ccccc4)CC3)n2)cc1 | 3 | -1 | · | 5.5* | -26 | -3
CC(Oc1ccc(Cl)cc1Cl)c1nc(-c2ccc(NC(=O)c3cccnc3)cc2)no1 (stereo not drawn) | 41 | 1 | 6 | 14* | -12 | 46
O=C(/C=C/c1ccc2c(c1)OCO2)Nc1nc(-c2ccccc2)cs1 | 62* | 0 | · | 0 | 7 | 88*
CN1C(=O)c2cc(NC(=O)c3cccs3)ccc2OC[C@@H]2O[C@H](CC(=O)NCC3CC3)CC[C@H]21 | · | · | -3 | · | · | ·
S=C(NCC1CCCO1)N1CCN(c2nc(-c3ccc(Cl)cc3)cs2)CC1 (stereo not drawn) | 26 | -1 | 12 | 3 | 19 | 64*
COc1ccccc1-c1cc2nc(NCCOc3ccccc3)ccn2n1 | 1 | · | -2 | 0 | · | 8
O=C(OCc1cc(=O)oc2cc(O)ccc12)c1cc(S(=O)(=O)N2CCOCC2)ccc1F | 16 | · | -20 | 0 | -5 | -11
CCc1c(C)nc(Nc2nc(C)c3ccc(OC)cc3n2)[nH]c1=O | -64 | 3 | -20 | 0 | -22 | -17

Assay outcomes: PubChem BioAssay, several laboratories
